For part of these data: Potency and affinity values are given separately. The source made the active and inactive calls. Unless noted, how the calls were made is not given here.
Assays:
[1] = antimalarial activity against Dd2 strain (AID 2302;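 active means growth inhibition above 50% at the single 2 µM test dose, taken to imply half-maximal potency below 2 µM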;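 further: 0% = DMSO untreated growth and 100% = chloroquine plus artemisinin killed control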); details: P. falciparum Dd2 in RBCs, LDH growth readout, 72 h; at 2 µM; hits give high values
[2] = human hepatoma cell viability loss – ATP luminescence, cytotoxicity control for P. falciparum antimalarial project, primary screen (AID 2303;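 active means inhibition above 50%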;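 further: 0% = DMSO wells and 100% = digitonin-killed cells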); details: HepG2 viability, 24-48 h, at 10 µM, hits give high values
[3] = molecular target: L-lactate dehydrogenase (Plasmodium falciparum (isolate CDC / Honduras)) (UniProt Q27743); assay: PfLDH activity inhibition – cell lysate, 3D7 strain, counter-screen for P. falciparum growth inhibition project (AID 2304);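 further: 0% = vehicle and 100% = reference inhibitor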; details: P. falciparum 3D7 crude extract, LDH APAD/NBT absorbance; at 2 µM; hits give high values
Sequence of L-lactate dehydrogenase (Plasmodium falciparum (isolate CDC / Honduras)) (Q27743 whole entry, looked up): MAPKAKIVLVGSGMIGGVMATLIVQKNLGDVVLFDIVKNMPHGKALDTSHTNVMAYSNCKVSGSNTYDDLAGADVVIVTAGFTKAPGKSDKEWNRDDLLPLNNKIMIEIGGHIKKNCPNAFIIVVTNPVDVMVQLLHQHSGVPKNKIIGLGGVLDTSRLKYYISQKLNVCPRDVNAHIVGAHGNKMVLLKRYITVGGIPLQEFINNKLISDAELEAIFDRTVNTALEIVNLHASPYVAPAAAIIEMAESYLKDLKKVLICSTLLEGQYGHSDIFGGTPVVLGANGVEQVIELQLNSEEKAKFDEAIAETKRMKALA

[4] = inhibition of 3D7 malaria parasite growth – strain 3D7 (AID 2306);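 further: 0% = DMSO wells and 100% = chloroquine plus artemisinin control wells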; details: P. falciparum 3D7 erythrocytic growth, LDH absorbance, 72 h; at 2 µM; hits give high values
[5] = molecular target: Calcium-dependent protein kinase 1 (Plasmodium falciparum (isolate 3D7)) (UniProt P62344); assay: PfCDPK1 kinase inhibitors, biochemical, TCAMS library (AID 1159585; cut-off not given, nearly all actives have IC50 up to about 0.98 µM;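 further: inhibitors leave more ATP so luminescence rises with inhibition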); details: recombinant PfCDPK1, Kinase-Glo ATP depletion luminescence
Sequence of Calcium-dependent protein kinase 1 (Plasmodium falciparum (isolate 3D7)) (P62344 whole entry, looked up): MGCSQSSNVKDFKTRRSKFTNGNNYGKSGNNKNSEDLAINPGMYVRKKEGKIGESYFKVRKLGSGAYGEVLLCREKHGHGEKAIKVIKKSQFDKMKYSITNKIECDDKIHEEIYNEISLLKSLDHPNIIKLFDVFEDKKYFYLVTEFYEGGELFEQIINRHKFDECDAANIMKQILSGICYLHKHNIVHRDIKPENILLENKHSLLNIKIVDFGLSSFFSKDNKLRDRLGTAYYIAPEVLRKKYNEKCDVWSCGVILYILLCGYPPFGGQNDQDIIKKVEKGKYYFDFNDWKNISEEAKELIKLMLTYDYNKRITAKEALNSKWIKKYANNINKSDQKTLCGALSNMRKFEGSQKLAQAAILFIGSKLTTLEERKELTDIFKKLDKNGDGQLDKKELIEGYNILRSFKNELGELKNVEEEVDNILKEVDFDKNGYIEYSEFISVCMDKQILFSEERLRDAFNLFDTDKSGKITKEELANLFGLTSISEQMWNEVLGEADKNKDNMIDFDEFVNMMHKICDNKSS

[6] = molecular target: Plasmodium falciparum protein kinase 6 (PK6, PF3D7_1337100) (UniProt Q8IDW1); assay: PfPK6 kinase inhibitors, biochemical, TCAMS library (AID 1159586); details: recombinant PfPK6, Kinase-Glo ATP depletion luminescence
Sequence of Plasmodium falciparum protein kinase 6 (PK6, PF3D7_1337100) (Q8IDW1 1-305): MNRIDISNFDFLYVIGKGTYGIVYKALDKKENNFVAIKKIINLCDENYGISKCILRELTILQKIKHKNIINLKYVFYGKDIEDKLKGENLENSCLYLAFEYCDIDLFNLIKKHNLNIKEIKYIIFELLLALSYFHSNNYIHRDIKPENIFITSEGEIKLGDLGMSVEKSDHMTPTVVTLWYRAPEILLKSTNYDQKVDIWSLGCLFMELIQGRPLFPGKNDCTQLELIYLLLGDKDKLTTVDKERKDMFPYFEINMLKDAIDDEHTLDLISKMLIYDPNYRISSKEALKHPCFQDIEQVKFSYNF

[7] = molecular target: Protein kinase 7 (PK7), Plasmodium falciparum 3D7 (PF3D7_0213400) (UniProt Q7YTF7); assay: inhibition of Plasmodium PK7 catalytic activity – biochemical, TCAMS antimalarial set, Kinase-Glo luminescence (AID 1159587); details: recombinant PfPK7, Kinase-Glo ATP depletion luminescence
Sequence of Protein kinase 7 (PK7), Plasmodium falciparum 3D7 (PF3D7_0213400) (Q7YTF7 1-343): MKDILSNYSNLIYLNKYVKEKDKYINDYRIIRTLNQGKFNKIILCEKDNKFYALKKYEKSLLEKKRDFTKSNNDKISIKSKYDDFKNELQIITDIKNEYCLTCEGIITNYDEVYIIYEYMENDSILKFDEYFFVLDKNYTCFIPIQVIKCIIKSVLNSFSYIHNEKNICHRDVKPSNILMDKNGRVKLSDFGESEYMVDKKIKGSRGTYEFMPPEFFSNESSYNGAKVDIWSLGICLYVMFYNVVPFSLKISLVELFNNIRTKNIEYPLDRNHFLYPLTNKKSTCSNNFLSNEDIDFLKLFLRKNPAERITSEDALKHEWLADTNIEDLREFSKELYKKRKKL

[8] = molecular target: Calcium-dependent protein kinase 4 (Plasmodium falciparum (isolate 3D7)) (UniProt Q8IBS5); assay: PfCDPK4 kinase inhibitors, biochemical, TCAMS library (AID 1159588; cut-off not given, nearly all actives have IC50 up to about 0.91 µM); details: recombinant PfCDPK4, Kinase-Glo ATP depletion luminescence
Sequence of Calcium-dependent protein kinase 4 (Plasmodium falciparum (isolate 3D7)) (Q8IBS5 whole entry, looked up): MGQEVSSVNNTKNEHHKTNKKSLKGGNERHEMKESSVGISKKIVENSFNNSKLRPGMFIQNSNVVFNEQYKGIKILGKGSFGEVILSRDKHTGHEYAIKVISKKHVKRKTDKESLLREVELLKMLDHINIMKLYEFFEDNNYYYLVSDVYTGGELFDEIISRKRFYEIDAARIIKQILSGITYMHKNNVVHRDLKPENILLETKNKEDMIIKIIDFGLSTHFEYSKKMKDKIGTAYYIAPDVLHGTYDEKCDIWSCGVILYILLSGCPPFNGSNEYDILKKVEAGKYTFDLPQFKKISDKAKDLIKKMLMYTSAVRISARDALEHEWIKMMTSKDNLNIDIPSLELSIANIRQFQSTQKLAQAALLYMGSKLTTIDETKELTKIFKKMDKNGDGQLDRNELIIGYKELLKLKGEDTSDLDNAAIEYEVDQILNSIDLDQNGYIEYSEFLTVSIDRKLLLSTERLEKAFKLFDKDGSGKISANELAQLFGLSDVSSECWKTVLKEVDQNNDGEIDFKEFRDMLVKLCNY

Cc1cc(NC(=O)NCCN2CCC(NC(=O)c3ccc(Cl)cc3)CC2)c2ccccc2n1
active: growth inhibition [1] 54% | growth inhibition [4] 90%
inactive: inhibition [2] -4% | inhibition [3] -2% | outcome [5] | outcome [6] | outcome [7] | outcome [8]

CC1(C)N=C(N)N=C(N)N1OCCCc1cccc(C(F)(F)F)c1
active: growth inhibition [1] 95% | inhibition [2] 62% | growth inhibition [4] 95%
inactive: inhibition [3] -3% | outcome [5] | outcome [6] | outcome [7] | outcome [8]

Cc1cc(=O)oc2c1ccc1oc(C(O)c3ccc(Cl)cc3)c(C)c12 (stereo not drawn)
active: growth inhibition [1] 96% | growth inhibition [4] 95%
inactive: inhibition [2] -7% | inhibition [3] 1% | outcome [5] | outcome [6] | outcome [7] | outcome [8]

COC(=O)c1cccc(CNCc2ccc(-c3ccc(-c4nc5ccc(F)cc5[nH]4)s3)cc2)c1
active: growth inhibition [1] 82% | growth inhibition [4] 101%
inactive: inhibition [2] 4% | inhibition [3] 7% | outcome [5] | outcome [6] | outcome [7] | outcome [8]

N#Cc1ccc(NC(=O)Nc2ccc(OC(F)(F)F)cc2)cc1
active: growth inhibition [1] 91% | growth inhibition [4] 98%
inactive: inhibition [2] 43% | inhibition [3] 0% | outcome [5] | outcome [6] | outcome [7] | outcome [8]

CN1CCN(c2cc(NC(=O)c3ccc(-c4ccc(C#N)cc4)cc3)ccc2Cl)CC1
inactive: inhibition [2] 29% | inhibition [3] -5% | outcome [5] | outcome [6] | outcome [7] | outcome [8]
active: growth inhibition [1] 94% | growth inhibition [4] 101%

COc1cccc2c(NN=Cc3ccccc3Cl)cc(C)nc12
inactive: inhibition [2] 22% | inhibition [3] -2% | outcome [5] | outcome [6] | outcome [7] | outcome [8]
active: growth inhibition [1] 100% | growth inhibition [4] 102%

CN(C)Cc1ccc(-c2ccc3c(Nc4ccc(Oc5ccccc5)cc4)ccnc3c2)o1
inactive: inhibition [2] 10% | inhibition [3] 2% | outcome [5] | outcome [6] | outcome [7] | outcome [8]
active: growth inhibition [1] 100% | growth inhibition [4] 101%

Cc1cccc2[nH]c(-c3ccc(-c4cccc(NC(=O)C(C)CN(C)C)c4)s3)nc12 (stereo not drawn)
inactive: inhibition [2] 12% | inhibition [3] 0% | outcome [5] | outcome [6] | outcome [7] | outcome [8]
active: growth inhibition [1] 69% | growth inhibition [4] 92%

Cc1ccc(-n2c(=O)c3cccnc3n2CC(=O)Nc2cccc(C)c2C)cc1
active: growth inhibition [4] 96%
inactive: growth inhibition [1] 20% | inhibition [2] 9% | inhibition [3] -3% | outcome [5] | outcome [6] | outcome [7] | outcome [8]

O=c1cc(NCc2ccccc2NCc2ccc(Cl)c(Cl)c2)[nH]c2ccccc12
active: growth inhibition [1] 98% | growth inhibition [4] 93%
inactive: inhibition [2] 10% | inhibition [3] 3% | outcome [5] | outcome [6] | outcome [7] | outcome [8]

COc1cccc(CCc2nc3c(N4CCC(Cc5ccccc5)CC4)cccc3n2CC2CNCCO2)c1 (stereo not drawn)
inactive: inhibition [2] 4% | inhibition [3] 4% | outcome [5] | outcome [6] | outcome [7] | outcome [8]
active: growth inhibition [1] 96% | growth inhibition [4] 94%

COc1ccc2nc(-c3ccccc3)cc(NN=Cc3ccncc3)c2c1
active: growth inhibition [4] 99%
inactive: growth inhibition [1] 27% | inhibition [2] 14% | inhibition [3] -2% | outcome [5] | outcome [6] | outcome [7] | outcome [8]

O=C1O[C@H](c2ccccc2)[C@H](c2ccccc2)N(C(=O)OCc2ccccc2)[C@H]1Cc1ccccc1C1CCCC1
active: inhibition [2] 56% | growth inhibition [4] 97%
inactive: growth inhibition [1] -3% | inhibition [3] 1% | outcome [5] | outcome [6] | outcome [7] | outcome [8]

CN(CCN1CCCC1)c1nc2ccc(-n3cnc4cc(-c5ccc(Cl)cc5)sc4c3=O)cc2[nH]1
active: inhibition [2] 76% | growth inhibition [4] 93%
inactive: growth inhibition [1] 15% | inhibition [3] 3% | outcome [5] | outcome [6] | outcome [7] | outcome [8]

CCOc1c(CNCCCNc2nc3ccccc3[nH]2)cc(I)cc1OC
active: growth inhibition [4] 100%
inactive: growth inhibition [1] 4% | inhibition [2] 42% | inhibition [3] 1% | outcome [5] | outcome [6] | outcome [7] | outcome [8]

O=C(Nc1ccc(Cl)c(Cl)c1)Nc1ccccc1N1CCNCC1
inactive: growth inhibition [1] 22% | inhibition [2] 17% | inhibition [3] 1% | outcome [5] | outcome [6] | outcome [7] | outcome [8]
active: growth inhibition [4] 101%

COc1cc(OC)cc(C(=O)N2CCOC(CCN3CCC(c4ccccc4)CC3)(c3ccc(Cl)c(Cl)c3)C2)c1 (stereo not drawn)
active: growth inhibition [1] 61% | growth inhibition [4] 85%
inactive: inhibition [2] 13% | inhibition [3] 1% | outcome [5] | outcome [6] | outcome [7] | outcome [8]

CCc1cccc(NC(=O)/C=C/c2ccc3c(c2)CN(C)CC3)c1
active: growth inhibition [1] 91% | growth inhibition [4] 94%
inactive: inhibition [2] 8% | inhibition [3] -1% | outcome [5] | outcome [6] | outcome [7] | outcome [8]

O=C(/C=C/c1ccc(Cl)c(Cl)c1)NC1CCN(Cc2ccc(O)cc2)C1 (stereo not drawn)
active: growth inhibition [4] 97%
inactive: growth inhibition [1] 4% | inhibition [2] 15% | inhibition [3] -1% | outcome [5] | outcome [6] | outcome [7] | outcome [8]

CC12CN3CC(C)(CN(C1)C3c1cc(Br)ccc1O)C2O (stereo not drawn)
inactive: growth inhibition [1] 2% | inhibition [2] 5% | inhibition [3] -3% | outcome [5] | outcome [6] | outcome [7] | outcome [8]
active: growth inhibition [4] 98%

From PubChem BioAssay
